Activity calls are given as the source filed them. Unless noted, no rule for the calls is given here.
How the values were obtained:
[1] = anti-His antibody binders, primary screen, artefact control for SMM control protein annotation, biochemical, small-molecule microarray, 635 nm fluorescence (AID 1128); conditions: anti-His Alexa647 antibody binding, higher = more signal;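 also: score merges feature fluorescence with signal-to-noise for each printed compound spot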
[2] = test system: Human papillomavirus type 1a E7 protein (residues 1-88); assay: HPV1a E7 small-molecule binders, primary screen, biochemical, small-molecule microarray, residues 1-88, 635 nm (AID 1129); conditions: small-molecule microarray binding, fluorescence 635 nm; higher = more signal
[3] = target: Focal adhesion kinase 1 (Homo sapiens) (UniProt Q05397); assay: small-molecule microarray binders of FAK, primary screen, biochemical, 635/667 nm fluorescence, BSA, DTT (AID 1130); conditions: PTK2 binding, 635 nm fluorescence, higher = more signal;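 also: composite of spot emission at 667 nm and signal to noise over triplicate slides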
Sequence of Focal adhesion kinase 1 (Homo sapiens) (Q05397 whole entry, looked up): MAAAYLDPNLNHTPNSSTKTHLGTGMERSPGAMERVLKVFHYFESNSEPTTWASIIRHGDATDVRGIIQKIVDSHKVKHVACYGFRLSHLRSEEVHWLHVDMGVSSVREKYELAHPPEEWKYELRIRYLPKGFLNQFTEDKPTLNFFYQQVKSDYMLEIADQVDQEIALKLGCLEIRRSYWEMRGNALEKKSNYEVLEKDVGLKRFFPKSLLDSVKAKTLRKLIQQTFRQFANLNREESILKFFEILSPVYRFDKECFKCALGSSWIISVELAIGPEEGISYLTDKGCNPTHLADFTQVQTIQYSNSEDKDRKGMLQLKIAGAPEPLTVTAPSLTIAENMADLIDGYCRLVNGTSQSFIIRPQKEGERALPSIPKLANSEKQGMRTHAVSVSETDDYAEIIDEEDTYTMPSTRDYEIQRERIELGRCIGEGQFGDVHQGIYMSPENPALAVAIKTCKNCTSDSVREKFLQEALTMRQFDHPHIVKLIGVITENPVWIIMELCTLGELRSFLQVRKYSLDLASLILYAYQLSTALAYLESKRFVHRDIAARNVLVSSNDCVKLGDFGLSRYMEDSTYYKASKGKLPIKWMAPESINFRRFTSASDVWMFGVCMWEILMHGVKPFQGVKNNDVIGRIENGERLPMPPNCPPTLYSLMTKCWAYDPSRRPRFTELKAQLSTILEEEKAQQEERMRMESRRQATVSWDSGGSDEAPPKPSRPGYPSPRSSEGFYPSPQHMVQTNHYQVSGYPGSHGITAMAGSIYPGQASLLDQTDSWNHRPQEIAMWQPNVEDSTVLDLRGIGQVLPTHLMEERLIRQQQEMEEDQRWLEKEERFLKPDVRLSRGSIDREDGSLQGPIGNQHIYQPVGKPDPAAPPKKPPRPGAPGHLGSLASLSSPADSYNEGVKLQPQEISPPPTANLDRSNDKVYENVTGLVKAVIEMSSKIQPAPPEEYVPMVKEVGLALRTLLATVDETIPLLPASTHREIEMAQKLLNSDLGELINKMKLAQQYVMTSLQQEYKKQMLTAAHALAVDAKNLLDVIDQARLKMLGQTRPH

[4] = test system: Fibrinogen (Alexa647-labelled); assay: fibrinogen binders on compound microarrays, profiling panel, artefact control for SMM control-protein annotation, biochemical, small-molecule microarray, 635/667 nm fluorescence (AID 1131); conditions: fibrinogen-A647 binding fluorescence, higher = more signal;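 also: z-score merges 667 nm fluorescence with per-spot signal-to-noise over triplicate slides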
[5] = target: Follistatin (Homo sapiens) (UniProt P19883); assay: follistatin binders on small-molecule microarrays, primary screen, biochemical, small-molecule microarray, 635/667 nm fluorescence (AID 1132); conditions: FST binding, 635 nm fluorescence, higher = more signal
Sequence of Follistatin (Homo sapiens) (P19883 whole entry, looked up): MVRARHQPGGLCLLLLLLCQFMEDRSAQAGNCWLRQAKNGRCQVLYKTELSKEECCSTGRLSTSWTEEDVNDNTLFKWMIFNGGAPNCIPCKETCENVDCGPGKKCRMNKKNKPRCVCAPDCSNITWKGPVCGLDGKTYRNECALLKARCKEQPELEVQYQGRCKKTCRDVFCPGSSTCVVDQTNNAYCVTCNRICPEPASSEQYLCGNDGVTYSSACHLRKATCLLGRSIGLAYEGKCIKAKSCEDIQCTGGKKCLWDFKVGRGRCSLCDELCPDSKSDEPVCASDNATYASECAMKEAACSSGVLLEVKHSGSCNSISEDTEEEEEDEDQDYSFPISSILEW

[6] = target: Fibroblast growth factor 2 (Homo sapiens) (UniProt P09038); assay: FGF2 binders on small-molecule microarrays, primary screen, biochemical, small-molecule microarray, 635/667 nm fluorescence (AID 1133); conditions: small-molecule microarray binding, FGF2, fluorescence 635/667; higher = more signal
Sequence of Fibroblast growth factor 2 (Homo sapiens) (P09038 whole entry, looked up): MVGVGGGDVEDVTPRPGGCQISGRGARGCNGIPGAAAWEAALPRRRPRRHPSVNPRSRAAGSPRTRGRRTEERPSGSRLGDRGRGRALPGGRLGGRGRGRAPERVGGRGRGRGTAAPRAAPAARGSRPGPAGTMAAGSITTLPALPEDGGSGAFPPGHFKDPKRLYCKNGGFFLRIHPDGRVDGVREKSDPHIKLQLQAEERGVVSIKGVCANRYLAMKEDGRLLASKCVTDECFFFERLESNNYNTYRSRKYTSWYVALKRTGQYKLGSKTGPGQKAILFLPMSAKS

[7] = mitochondrial membrane potential change in A549 cells, profiling panel, cell-based, JC-1 fluorescence, basal, 24 h, 100 nL (AID 1138); conditions: higher = more signal;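 also: A549 lung adenocarcinoma cells under basal conditions with no added stimulus; test concentration not given here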
Lefty1 = Lefty1 binders on small-molecule microarrays, primary screen, biochemical, small-molecule microarray, 635/667 nm fluorescence (AID 1139); conditions: small-molecule microarray binding, fluorescence 635/667; higher = more signal
[8] = test system: wheat germ agglutinin (Triticum aestivum), Alexa647-labelled; assay: wheat germ agglutinin binders on compound microarrays, profiling panel, artefact control for SMM control-protein annotation, biochemical, small-molecule microarray, 635/667 nm fluorescence (AID 1140); conditions: WGA-A647 binding, 635 nm fluorescence, higher = more signal;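 also: score merges 667 nm feature emission with signal to noise over triplicate slides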
[9] = target: Luciferin 4-monooxygenase (Photinus pyralis) (UniProt P08659); assay: firefly luciferase enzyme inhibitors, primary screen, biochemical, luminescence, purified enzyme, 2006 set (AID 1141); conditions: SteadyGlo luminescence, 30 min, higher = more signal, called active from +8 up or from −8 down;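 also: cell-free assay with purified firefly luciferase at 100 ng per well in PBS; test concentration not given here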
Sequence of Luciferin 4-monooxygenase (Photinus pyralis) (P08659 whole entry, looked up): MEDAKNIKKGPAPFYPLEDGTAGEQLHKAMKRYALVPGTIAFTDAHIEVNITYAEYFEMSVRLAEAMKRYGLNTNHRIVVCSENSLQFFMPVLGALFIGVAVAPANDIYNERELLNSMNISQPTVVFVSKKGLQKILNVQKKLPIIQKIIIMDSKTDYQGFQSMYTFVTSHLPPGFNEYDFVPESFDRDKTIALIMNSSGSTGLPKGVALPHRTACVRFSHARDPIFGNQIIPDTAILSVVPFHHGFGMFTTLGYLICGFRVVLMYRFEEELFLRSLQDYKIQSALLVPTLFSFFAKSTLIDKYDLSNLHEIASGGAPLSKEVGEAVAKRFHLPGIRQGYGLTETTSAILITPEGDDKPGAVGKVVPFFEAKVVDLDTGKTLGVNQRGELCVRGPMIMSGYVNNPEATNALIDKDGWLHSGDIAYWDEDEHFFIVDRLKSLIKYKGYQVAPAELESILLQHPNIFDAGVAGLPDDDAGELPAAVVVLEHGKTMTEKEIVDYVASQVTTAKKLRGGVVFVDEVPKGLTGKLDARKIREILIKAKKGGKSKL

[10] = test system: Wnt5a (protein binding on small-molecule microarray); assay: Wnt5a binders on small-molecule microarray, primary screen, biophysical, 635/667 nm fluorescence (AID 1142); conditions: 635 nm fluorescence, higher = more signal;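 also: fluorescence read at 667 nm with signal to noise per printed feature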
[11] = cell viability in Huh7 cells, primary screen, cytotoxicity control for HCV replication inhibitor project, CellTiter-Glo luminescence, basal, 48 h (AID 1143); conditions: Huh7 HCV replicon, higher = more signal, called active from +8 up or from −8 down;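 also: Huh7 hepatoma cells carrying a hepatitis C replication reporter with no stimulus; test concentration not given here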
[12] = P. aeruginosa biofilm formation inhibitors, primary screen, PAO1 strain, BacTiter-Glo luminescence, LB-PBS (AID 1144); conditions: 12 h, higher = more signal
[13] = CREB reporter modulators without forskolin, primary screen, cell-based, PC12, CRE-LacZ reporter, unstimulated (AID 1145); conditions: no forskolin, luminescence, 4.5 h, higher = more signal, called active from +8 up or from −8 down
[14] = CREB reporter modulators under forskolin, primary screen, cell-based, PC12, CRE-LacZ reporter, forskolin-stimulated (AID 1146); conditions: luminescence, 4.5 h, higher = more signal, called active from +8 up or from −8 down;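 also: PC12 cells with 6xCRE LacZ reporter stimulated by forskolin 10 µM; beta-galactosidase reporter signal reflecting CREB driven transcription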
[15] = target: Streptavidin (Streptomyces avidinii) (UniProt P22629); assay: streptavidin binders on small-molecule microarray, primary screen, artefact control for SMM compound annotation, biophysical, 635/667 nm fluorescence (AID 1147); conditions: streptavidin binding, higher = more signal;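 also: signal reflects streptavidin binding to arrayed compounds as a control protein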
Sequence of Streptavidin (Streptomyces avidinii) (P22629 whole entry, looked up): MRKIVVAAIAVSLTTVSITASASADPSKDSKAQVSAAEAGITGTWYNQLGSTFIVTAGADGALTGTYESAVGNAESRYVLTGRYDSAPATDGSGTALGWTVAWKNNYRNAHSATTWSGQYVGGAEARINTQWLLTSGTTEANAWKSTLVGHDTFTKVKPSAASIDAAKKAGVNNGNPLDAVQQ

[16] = small-molecule binders of probe aInhba, primary screen, biochemical, small-molecule microarray, 635/667 nm fluorescence (AID 1148); conditions: higher = more signal;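 also: score merges 667nm spot fluorescence with signal-to-noise for antibody binding to printed compounds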
Torsin-1A (Homo sapiens) [17] = target: Torsin-1A (Homo sapiens) (UniProt O14656); assay: torsin A binders from cell lysate, primary screen, small-molecule microarray, wild-type, 635/667 nm (AID 1149); conditions: COS7 hTOR1A-WT lysate, 635 nm fluorescence, higher = more signal
Sequence of Torsin-1A (Homo sapiens) (O14656 whole entry, looked up): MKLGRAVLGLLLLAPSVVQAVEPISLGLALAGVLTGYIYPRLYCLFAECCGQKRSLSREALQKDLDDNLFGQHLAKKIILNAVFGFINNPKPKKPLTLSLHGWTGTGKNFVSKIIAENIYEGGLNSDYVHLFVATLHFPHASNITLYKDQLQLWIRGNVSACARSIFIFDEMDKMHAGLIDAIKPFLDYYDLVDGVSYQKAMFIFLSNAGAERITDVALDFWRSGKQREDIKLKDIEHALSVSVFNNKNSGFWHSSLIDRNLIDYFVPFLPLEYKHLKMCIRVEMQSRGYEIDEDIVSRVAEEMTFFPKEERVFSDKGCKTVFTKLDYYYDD

Torsin-1A (Homo sapiens) [18] = target: Torsin-1A (Homo sapiens) (UniProt O14656); assay: small-molecule binders of mutant TOR1A in lysate, primary screen, cell lysate, small-molecule microarray, COS7 lysate, 635/667 nm fluorescence (AID 1150); conditions: COS7 hTOR1A mutant lysate, 635 nm fluorescence, higher = more signal;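 also: score pools 667 nm emission and signal to noise measuring lysate protein binding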
[19] = test system: Sonic hedgehog protein (Shh); assay: small-molecule binders of Shh protein, primary screen, biochemical, small-molecule microarray, 635/667 nm fluorescence (AID 1151); conditions: small-molecule microarray binding, 635 nm fluorescence; higher = more signal;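 also: Shh protein binding to compounds spotted on small-molecule microarray slides; score combines spot fluorescence intensity with signal-to-noise across triplicate slides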

Structure (SMILES) | composite z-score [1] | composite z-score [2] | composite z-score [3] | composite z-score [4] | composite z-score [5] | composite z-score [6] | z-score [7] | composite z-score (Lefty1) | composite z-score [8] | z-score [9] | composite z-score [10] | z-score [11] | z-score [12] | z-score [13] | z-score [14] | composite z-score [15] | composite z-score [16] | composite z-score (Torsin-1A (Homo sapiens) [17]) | composite z-score (Torsin-1A (Homo sapiens) [18]) | composite z-score [19]
CC[C@@H]1[C@H]2C3C(=O)N(CC)C(=O)C3CC(=O)[C@H]2[C@H](c2ccc(C)cc2)N1S(=O)(=O)c1ccc(C)cc1 (stereo not given in full) | 0.733 | 1.1 | 0.213 | 0.142 | 0.532 | 0.087 | 1.18 | 0.201 | 0.676 | 0.497 (inactive) | 0.163 | -2.9 (inactive) | 0.394 (inactive) | -0.77 (inactive) | -0.878 (inactive) | 1.4 | -0.0986 | -0.343 | 0.112 | 0.514
COCCCNC(=O)[C@]1(Cc2ccccc2N=[N+]=[N-])N=C(c2ccc(OCCCO)cc2)O[C@@H]1c1ccccc1N=[N+]=[N-] | 2.22 | 1.19 | 0.356 | 0.983 | 0.778 | -0.165 | -0.214 | -0.252 | 0.676 | -3.27 (inactive) | 0.497 | -4.87 (inactive) | 0.524 (inactive) | 0.432 (inactive) | -1.98 (inactive) | 1.25 | -0.0011 | 0.238 | 0.605 | -0.973
CCOc1cc(C(O)C2C=CC3C(=O)N(C)C(=O)C3N2N2CCCCC2)ccc1O (stereo not given) | 1 | -0.158 | 0.125 | 0.498 | 0.746 | 0.1 | -0.634 | 0.192 | 0.335 | -0.906 (inactive) | 0.194 | 0.862 (inactive) | -0.401 (inactive) | 0.433 (inactive) | -0.499 (inactive) | 0.3 | -0.137 | 0.28 | 0.221 | 0.0937
CCCCN1CC=CC23O[C@@H]4C=CCOC(=O)[C@@H]4[C@H]2C(=O)N(CCCO)[C@@H]3C1=O (stereo not given in full) | 0.56 | -0.518 | -0.609 | -1.28 | -1.45 | -0.682 | -1.08 | -0.199 | -0.929 | -0.135 (inactive) | -0.133 | -1.98 (inactive) | -0.766 (inactive) | -0.757 (inactive) | 1.47 (inactive) | -0.808 | -0.23 | 0.222 | -0.107 | -0.512
O=C1OCC=C[C@H]2OC34C=CCN(Cn5nnc6ccccc65)C(=O)[C@H]3N(CCCCCCO)C(=O)[C@@H]4[C@@H]12 (stereo not given in full) | 1.42 | -0.238 | 0.058 | -1.49 | -0.982 | -0.525 | 0.421 | -0.835 | -0.544 | -0.283 (inactive) | -0.277 | 0.205 (inactive) | 1.16 (inactive) | 0.0484 (inactive) | -0.116 (inactive) | -0.701 | 0.111 | -0.494 | -0.416 | -0.104
COCCOC(=O)N1C(=O)[C@@]2(c3cc(C#Cc4ccc(OC)cc4)ccc31)[C@H](C(=O)NC[C@H](O)c1ccccc1)[C@H]1C(=O)O[C@H](c3ccccc3)[C@H](c3ccccc3)N1[C@@H]2c1ccc(O)cc1 | 0.933 | 1.16 | 0.33 | 0.912 | 1.16 | 1.01 | -1.47 | 1.19 | 0.666 | 0.273 (inactive) | 0.317 | -2.05 (inactive) | -0.392 (inactive) | -1.01 (inactive) | -1.19 (inactive) | 0.582 | 0.0228 | 0.772 | 0.527 | 1.73
NC(=O)NCC#Cc1ccc2c(c1)[C@]1(C(=O)N2)[C@H](c2ccc(O)cc2)N2[C@H](c3ccccc3)[C@H](c3ccccc3)OC(=O)[C@H]2[C@@H]1C(=O)Nc1nc2ccccc2s1 | -0.185 | 0.622 | -0.15 | 0.666 | 1.44 | 1.49 | -2.24 | 0.9 | 0.717 | -1.49 (inactive) | 0.303 | -0.623 (inactive) | -1.41 (inactive) | -0.788 (inactive) | -0.988 (inactive) | 0.106 | -0.0018 | 0.374 | -0.0346 | 1.09
C=CC[C@]1(C(=O)N(C)C)N=C(c2ccc(OCCCO)cc2)O[C@H]1c1ccccc1N=[N+]=[N-] | 2.04 | 1.22 | 0.264 | 1.02 | 0.899 | -0.267 | 1.08 | -0.0297 | 1.25 | -9.41 (active) | 0.596 | -2.58 (inactive) | 0.00404 (inactive) | 1.99 (inactive) | -1.23 (inactive) | 1.61 | -0.0136 | 0.73 | 0.696 | -1.32
C=CCN1C(=O)[C@]2(CC=C)N=C(c3ccc(OCCCO)cc3)O[C@@H]2c2ccccc21 | 3.19 | 1.16 | 0.496 | 0.297 | 1.39 | 1.56 | -0.998 | 0.768 | 1.14 | -3.31 (inactive) | 0.731 | -4.15 (inactive) | 0.312 (inactive) | 0.796 (inactive) | -0.953 (inactive) | 0.842 | 0.296 | 0.265 | 0.538 | 1.65
COC(=O)c1c(CC[C@@H](CO)NC(=O)N[C@H](Cn2cc(-c3ccccc3C)nn2)C(C)C)oc(C(C)=O)c1C(=O)OC | 0.0233 | -0.0523 | 0.14 | 0.335 | -0.505 | -0.37 | -0.704 | -0.0683 | 0.567 | 0.379 (inactive) | -0.338 | -2.66 (inactive) | -0.673 (inactive) | 1.5 (inactive) | -0.644 (inactive) | -0.0581 | -0.003 | -0.123 | -0.171 | -0.272
